From PubChem BioAssay
This is a sample that favours compounds with a hit; in the whole collection about 19% have one here.
IL-1B inflam inh: inflammasome signaling inhibition, IL-1 beta readout; THP-1 LPS/ATP IL-1B secretion, AlphaLISA, 16 h; active compounds read low; activity change, % at 57.5 µM; 4.7% of 360,000 active; in the data active = activity change below about -50%; inconclusive = mostly about -30% to -49%
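Secreted IL-1B measured by AlphaLISA bead assay after 16 h compound exposure of THP-1 cells; compounds (final up to 57.5 uM) added 1 h before LPS (250 ng/mL) and ATP (1.25 mM) stimulation; lower signal means less secretion.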
HT1080NT lethal: kills 2HG-producing HT-1080-NT fibrosarcoma cells; HT-1080-NT fibrosarcoma viability, CellTiter-Glo ATP luminescence, 48 h; 1.6% of 360,000 active; Potency, µM (highest dose often 46.1 µM), without a hit: at the top dose activity, negative = less viability, hits mostly cytotoxic; AID 686970;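 note: NT is the 2HG producing partner of a matched IDH1 knockdown line; potency is the fitted concentration of half-maximal effect; 0% = DMSO-treated cells and -100% = media-only wells without cells; nearly all actives have a fitted effect of over 55% in size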
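HT-1080-NT fibrosarcoma cells (2HG-overproducing), 750 cells/well in RPMI with 5% FBS, dosed after 2 h and incubated 48 h at 37C. CellTiter-Glo luminescence normalized to DMSO and no-cell wells; concentration-response curves fitted and classed.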
HT1080 IDH1KD tx: toxicity to HT-1080 IDH1 knockdown cells (counter line); 2% of 360,000 active; AID 686971; Potency, µM (doses to about 46.1 µM), inactives show at the top dose activity, negative = toxicity, actives largely listed as cytotoxic; HT-1080 IDH1 knockdown viability, ATP luminescence, 48 h;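 note: potency is the fitted concentration of half-maximal effect; 0% = DMSO wells and -100% = cell-free medium wells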
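Knockdown cells (IDH1KD HT-1080) received compounds 2 h after plating at 750 cells/well and were kept 48 h at 37 °C in 5% FBS RPMI. A CellTiter-Glo luminescence read gave % activity for curve fitting.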
TDP1 cell noCPT: qHTS for Inhibitors of human tyrosyl-DNA phosphodiesterase 1 (TDP1): qHTS in cells in absence of CPT. Potency, µM (top dose mostly 46.2 µM), for the others: at the top dose activity change, negative = growth inhibition, actives largely listed as inhibitors. 15% of 420,000 active. DT40 Tdp1-/- hTDP1 cells, no CPT, ATP luminescence, 48 h; note: potency is the fitted concentration of half-maximal effect; nearly all actives have a fitted effect of over 55% in size
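Compound effects on proliferation are scored in DT40 Tdp1-/-;hTDP1 cells in the absence of CPT. ATP levels (CellTiter-Glo luminescence) are recorded after a ≥48 hr, 37 °C incubation.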
DT40 TDP1 CPT: DT40-hTDP1 cell growth loss with CPT; 12% of 420,000 active; Potency, µM (series often up to 46.2 µM), without a hit: at the highest dose activity change, negative = growth inhibition, actives largely listed as inhibitors; chicken DT40 Tdp1-/-;hTDP1 cells + 20 nM CPT, ATP luminescence, 48 h; note: potency is the fitted concentration of half-maximal effect; nearly all actives have a fitted effect of over 55% in size
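Chicken DT40 Tdp1-/- cells complemented with human TDP1, 400 cells/well, exposed to compounds plus 20 nM camptothecin for at least 48 h at 37 C; viability read as ATP content by CellTiter-Glo luminescence.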
* = called active by the depositor. Unless noted, calls come from the whole dose curve; as a rule, active = well fitted curve in the direction sought with a large enough effect; inconclusive = small, poorly fitted or top-dose-only effect, or another doubt; inactive = no such curve, though single readings can be large; an effect the other way counts as inactive or inconclusive. Unless noted, % is set by controls: 0 for no effect and ±100 for the full control effect.

How did Cc1ccc(Cc2c(-c3ccc(C)cc3)nc3cc(C)ccn23)cc1 do in these assays?
IL-1B inflam inh: -6; HT1080NT lethal: -13%; HT1080 IDH1KD tx: -13%; TDP1 cell noCPT: 21µM*; DT40 TDP1 CPT: 21µM*

How did Cc1cc(C)n2nc(-c3ccc(F)cc3)cc2n1 do in these assays?
IL-1B inflam inh: 23; HT1080NT lethal: -2%; HT1080 IDH1KD tx: 0%; TDP1 cell noCPT: -21%; DT40 TDP1 CPT: -21%

Results for COc1ccc2c(c1)c1nnc(SCCN3CCOCC3)nc1n2C ?
HT1080NT lethal: -5%; HT1080 IDH1KD tx: -9%; TDP1 cell noCPT: 16µM*; DT40 TDP1 CPT: inconclusive

How did CCC(=O)N1CCc2cc(OC)c(OC)cc2C1COc1ccc(OC)cc1 (configuration not stated) do in these assays?
IL-1B inflam inh: -5; HT1080NT lethal: -21%; HT1080 IDH1KD tx: -20%; TDP1 cell noCPT: -20%; DT40 TDP1 CPT: -16%

Results for CCc1sc(Nc2cccc(C)c2C)nc1-c1cc2cccc(OC)c2oc1=O ?
TDP1 cell noCPT: 21µM*; DT40 TDP1 CPT: inconclusive

How did O=[N+]([O-])c1ccc(SCCc2ccncc2)cc1 do in these assays?
IL-1B inflam inh: -5; HT1080NT lethal: 4%; HT1080 IDH1KD tx: 2%; TDP1 cell noCPT: 21µM*; DT40 TDP1 CPT: inconclusive

What do the screens show for `CCOCC(=O)NC1CCc2cc(OC)c(OC)c(OC)c2-c2ccc(SC)c(=O)cc21` (configuration not stated)?
IL-1B inflam inh: 0; HT1080NT lethal: 0.012µM*; HT1080 IDH1KD tx: inconclusive; TDP1 cell noCPT: 0.16µM*; DT40 TDP1 CPT: 0.015µM*

What do the screens show for `COc1ccc(-c2csc(NC(=O)CN3C(=O)CCC3=O)n2)c(OC)c1`?
IL-1B inflam inh: -27; HT1080NT lethal: inconclusive; HT1080 IDH1KD tx: 17%; TDP1 cell noCPT: -3%; DT40 TDP1 CPT: 6%

What do the screens show for `Cc1ccc2[nH]c(=O)c3cc(C(=O)N4CCN(c5ccccc5F)CC4)sc3c2c1`?
TDP1 cell noCPT: -6%; DT40 TDP1 CPT: 3%

What do the screens show for `CCOC(=O)c1ccccc1NC(=O)Cn1ncc2c([nH]c3ccccc32)c1=O`?
TDP1 cell noCPT: inconclusive; DT40 TDP1 CPT: -5%

How did COc1ccc(NC(=O)COC(=O)CO/N=C(\C)c2ccc3c(c2)OCO3)cc1S(N)(=O)=O do in these assays?
IL-1B inflam inh: 0; HT1080NT lethal: 0%; HT1080 IDH1KD tx: 12%; TDP1 cell noCPT: -11%; DT40 TDP1 CPT: 1%

What do the screens show for `COCCN(CCOC)C(=O)COC(=O)c1cc([N+](=O)[O-])ccc1Cl`?
IL-1B inflam inh: inconclusive; HT1080NT lethal: 3%; HT1080 IDH1KD tx: 1%; TDP1 cell noCPT: -1%; DT40 TDP1 CPT: 4%

How did COc1ccc(-n2ncc3c(NCc4ccco4)ncnc32)cc1 do in these assays?
IL-1B inflam inh: -5; HT1080NT lethal: -6%; HT1080 IDH1KD tx: 7%; TDP1 cell noCPT: -14%; DT40 TDP1 CPT: -7%

What do the screens show for `COc1ccc(NC(=O)C2CCCN(C(=O)Nc3ccc(F)cc3)C2)cc1` (configuration not stated)?
IL-1B inflam inh: -4; HT1080NT lethal: 4%; HT1080 IDH1KD tx: -3%; TDP1 cell noCPT: -1%; DT40 TDP1 CPT: 7%

How did COc1ccc(CN2C(=O)C(CC(=O)NC3CCCC3)CC(C(=O)N(C(C)C)C(C)C)=C2C)cc1 (configuration not stated) do in these assays?
IL-1B inflam inh: 16; HT1080NT lethal: 8%; HT1080 IDH1KD tx: -3%; TDP1 cell noCPT: inconclusive; DT40 TDP1 CPT: inconclusive

How did N=c1c2c(ncn1CCCO)Oc1ccc3ccccc3c1C2c1ccccc1 (configuration not stated) do in these assays?
IL-1B inflam inh: -56*; HT1080NT lethal: inconclusive; HT1080 IDH1KD tx: inconclusive; TDP1 cell noCPT: inconclusive; DT40 TDP1 CPT: inconclusive

Results for CSCCC(NS(=O)(=O)c1ccc2ccccc2c1)C(=O)OCC(=O)c1ccc(C(C)C)cc1 (configuration not stated) ?
IL-1B inflam inh: 3; HT1080NT lethal: -3%; HT1080 IDH1KD tx: -14%; TDP1 cell noCPT: 16µM*; DT40 TDP1 CPT: 23µM*

Results for O=C(Nc1nc(COc2ccccc2)cs1)C1CCC1 ?
IL-1B inflam inh: inconclusive; HT1080NT lethal: -2%; HT1080 IDH1KD tx: -6%; TDP1 cell noCPT: 16µM*; DT40 TDP1 CPT: 23µM*

What do the screens show for `COc1cccc(-c2nc(N3CCN(c4ccccc4)CC3)c3ccccc3n2)c1O`?
IL-1B inflam inh: 32; HT1080NT lethal: 1%; HT1080 IDH1KD tx: 7%; TDP1 cell noCPT: 16µM*; DT40 TDP1 CPT: inconclusive

What do the screens show for `Cc1ccc(NC(=O)Cn2ccc([N+](=O)[O-])n2)cc1C`?
IL-1B inflam inh: -7; HT1080NT lethal: 15%; HT1080 IDH1KD tx: -5%; TDP1 cell noCPT: 5%; DT40 TDP1 CPT: 6%

What do the screens show for `CCOC(=O)c1c(NC(=O)CC2Nc3ccccc3NC2=O)sc(C)c1C` (configuration not stated)?
IL-1B inflam inh: -5; HT1080NT lethal: -5%; HT1080 IDH1KD tx: -10%; TDP1 cell noCPT: 18µM*; DT40 TDP1 CPT: 8.2µM*

What do the screens show for `CCOc1ccc(NCc2cccn2-c2nnc(N3CCC(C(=O)NCc4ccccc4Cl)CC3)s2)cc1`?
TDP1 cell noCPT: 12µM*; DT40 TDP1 CPT: -91%

Results for O=C(Cc1ccccc1F)Nc1cccc(S(=O)(=O)N2CCCCC2)c1 ?
IL-1B inflam inh: 18; HT1080NT lethal: 0%; HT1080 IDH1KD tx: 0%; TDP1 cell noCPT: 21µM*; DT40 TDP1 CPT: inconclusive

What do the screens show for `CCC(=O)Oc1ccc(C(=O)Nc2ccc3c(c2)OCO3)cc1`?
IL-1B inflam inh: -58*; HT1080NT lethal: inconclusive; HT1080 IDH1KD tx: inconclusive; TDP1 cell noCPT: 21µM*; DT40 TDP1 CPT: inconclusive

Results for CN(C)C(=O)c1cn(-c2ccccc2)nc1-c1cccc([N+](=O)[O-])c1 ?
IL-1B inflam inh: -16; HT1080NT lethal: 11%; HT1080 IDH1KD tx: 9%; TDP1 cell noCPT: -18%; DT40 TDP1 CPT: 2%

Results for Cc1ccc(-c2cc(-c3ccc(C)o3)nc(N)c2C#N)cc1 ?
IL-1B inflam inh: -6; HT1080NT lethal: -10%; HT1080 IDH1KD tx: -5%; TDP1 cell noCPT: inconclusive; DT40 TDP1 CPT: 15µM*

How did COCCNC(=S)N1CCc2cc(OC)c(OC)cc2C1COc1cc(C)cc(C)c1 (configuration not stated) do in these assays?
IL-1B inflam inh: inconclusive; HT1080NT lethal: -16%; HT1080 IDH1KD tx: -24%; TDP1 cell noCPT: inconclusive; DT40 TDP1 CPT: 26µM*

What do the screens show for `CCOC(=O)C1=C(CC)Nc2ccccc2N=C1NC(=O)c1ccc(S(=O)(=O)N(C)C)cc1`?
IL-1B inflam inh: -10; HT1080NT lethal: 1%; HT1080 IDH1KD tx: inconclusive; TDP1 cell noCPT: 5.8µM*; DT40 TDP1 CPT: 7.3µM*

Results for O=c1[nH]cnc2onc(-c3ccc(F)cc3)c12 ?
IL-1B inflam inh: 15; HT1080NT lethal: 2%; HT1080 IDH1KD tx: 6%; TDP1 cell noCPT: -27%; DT40 TDP1 CPT: 15%
